For some assays here: Measured potencies and affinities stand elsewhere. Activity calls are given as the source filed them. Unless noted, no rule for the calls is given here.
What was measured:
[1] = antimalarial activity against Dd2 strain (AID 2302;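 active = growth inhibition above 50% at the single 2 µM test dose, taken to imply half-maximal potency below 2 µM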;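 also: 0% = DMSO untreated growth and 100% = chloroquine plus artemisinin killed control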); conditions: P. falciparum Dd2 in RBCs, LDH growth readout, 72 h; at 2 µM; hits give high values
[2] = human hepatoma cell viability loss – ATP luminescence, cytotoxicity control for P. falciparum antimalarial project, primary screen (AID 2303;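 active = inhibition above 50%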;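 also: 0% = DMSO wells and 100% = digitonin-killed cells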); conditions: HepG2 viability, 24-48 h, at 10 µM, hits give high values
[3] = biological target: L-lactate dehydrogenase (Plasmodium falciparum (isolate CDC / Honduras)) (UniProt Q27743); assay: PfLDH activity inhibition – cell lysate, 3D7 strain, counter-screen for P. falciparum growth inhibition project (AID 2304);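 also: 0% = vehicle and 100% = reference inhibitor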; conditions: P. falciparum 3D7 crude extract, LDH APAD/NBT absorbance; at 2 µM; hits give high values
[4] = inhibition of 3D7 malaria parasite growth – strain 3D7 (AID 2306);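 also: 0% = DMSO wells and 100% = chloroquine plus artemisinin control wells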; conditions: P. falciparum 3D7 erythrocytic growth, LDH absorbance, 72 h; at 2 µM; hits give high values
[5] = biological target: Calcium-dependent protein kinase 1 (Plasmodium falciparum (isolate 3D7)) (UniProt P62344); assay: PfCDPK1 kinase inhibitors, biochemical, TCAMS library (AID 1159585; cut-off not given, nearly all actives have IC50 up to about 0.98 µM;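 also: inhibitors leave more ATP so luminescence rises with inhibition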); conditions: recombinant PfCDPK1, Kinase-Glo ATP depletion luminescence
[6] = biological target: Plasmodium falciparum protein kinase 6 (PK6, PF3D7_1337100) (UniProt Q8IDW1); assay: PfPK6 kinase inhibitors, biochemical, TCAMS library (AID 1159586); conditions: recombinant PfPK6, Kinase-Glo ATP depletion luminescence
[7] = biological target: Protein kinase 7 (PK7), Plasmodium falciparum 3D7 (PF3D7_0213400) (UniProt Q7YTF7); assay: inhibition of Plasmodium PK7 catalytic activity – biochemical, TCAMS antimalarial set, Kinase-Glo luminescence (AID 1159587); conditions: recombinant PfPK7, Kinase-Glo ATP depletion luminescence
[8] = biological target: Calcium-dependent protein kinase 4 (Plasmodium falciparum (isolate 3D7)) (UniProt Q8IBS5); assay: PfCDPK4 kinase inhibitors, biochemical, TCAMS library (AID 1159588; cut-off not given, nearly all actives have IC50 up to about 0.91 µM); conditions: recombinant PfCDPK4, Kinase-Glo ATP depletion luminescence
Calcium-dependent protein kinase 4 (Plasmodium falciparum (isolate 3D7)), sequence (Q8IBS5 whole entry, looked up): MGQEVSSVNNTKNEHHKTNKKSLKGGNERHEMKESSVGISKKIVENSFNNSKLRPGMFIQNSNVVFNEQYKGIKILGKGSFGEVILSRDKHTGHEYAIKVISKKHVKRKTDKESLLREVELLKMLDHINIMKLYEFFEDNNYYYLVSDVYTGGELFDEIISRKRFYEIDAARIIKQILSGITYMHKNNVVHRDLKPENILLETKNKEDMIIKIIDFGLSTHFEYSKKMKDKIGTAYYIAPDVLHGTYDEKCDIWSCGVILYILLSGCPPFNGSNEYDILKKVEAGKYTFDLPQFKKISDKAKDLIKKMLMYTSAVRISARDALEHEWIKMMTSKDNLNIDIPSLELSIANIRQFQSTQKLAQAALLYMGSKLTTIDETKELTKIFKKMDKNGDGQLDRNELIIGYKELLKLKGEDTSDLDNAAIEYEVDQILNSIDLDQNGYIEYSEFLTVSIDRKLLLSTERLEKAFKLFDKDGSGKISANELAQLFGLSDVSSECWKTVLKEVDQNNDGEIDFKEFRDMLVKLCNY

Protein kinase 7 (PK7), Plasmodium falciparum 3D7 (PF3D7_0213400), sequence (Q7YTF7 1-343): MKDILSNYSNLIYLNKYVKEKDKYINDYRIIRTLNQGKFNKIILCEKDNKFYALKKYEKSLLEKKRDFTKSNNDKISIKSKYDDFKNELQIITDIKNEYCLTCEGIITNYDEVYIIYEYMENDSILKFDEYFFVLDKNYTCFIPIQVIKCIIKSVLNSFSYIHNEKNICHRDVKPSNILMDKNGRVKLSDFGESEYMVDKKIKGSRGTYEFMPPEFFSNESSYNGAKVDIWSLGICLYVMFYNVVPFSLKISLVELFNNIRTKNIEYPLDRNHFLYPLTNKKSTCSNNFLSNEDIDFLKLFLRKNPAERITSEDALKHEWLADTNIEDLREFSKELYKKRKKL
Plasmodium falciparum protein kinase 6 (PK6, PF3D7_1337100), sequence (Q8IDW1 1-305): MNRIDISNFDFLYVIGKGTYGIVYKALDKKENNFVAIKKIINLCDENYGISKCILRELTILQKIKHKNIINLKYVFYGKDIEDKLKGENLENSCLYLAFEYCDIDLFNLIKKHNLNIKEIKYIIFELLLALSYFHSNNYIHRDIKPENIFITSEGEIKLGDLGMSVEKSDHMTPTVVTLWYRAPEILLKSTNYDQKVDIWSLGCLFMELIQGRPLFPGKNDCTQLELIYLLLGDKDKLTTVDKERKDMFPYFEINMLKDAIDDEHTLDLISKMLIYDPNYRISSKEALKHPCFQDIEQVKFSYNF
L-lactate dehydrogenase (Plasmodium falciparum (isolate CDC / Honduras)), sequence (Q27743 whole entry, looked up): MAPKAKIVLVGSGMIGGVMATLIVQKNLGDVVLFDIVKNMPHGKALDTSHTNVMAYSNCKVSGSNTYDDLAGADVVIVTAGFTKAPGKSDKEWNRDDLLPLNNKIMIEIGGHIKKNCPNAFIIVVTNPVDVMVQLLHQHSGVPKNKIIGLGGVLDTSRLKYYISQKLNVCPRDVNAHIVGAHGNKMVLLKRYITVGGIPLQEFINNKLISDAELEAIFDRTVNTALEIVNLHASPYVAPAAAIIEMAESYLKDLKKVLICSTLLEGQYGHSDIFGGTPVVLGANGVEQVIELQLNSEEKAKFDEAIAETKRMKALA
Calcium-dependent protein kinase 1 (Plasmodium falciparum (isolate 3D7)), sequence (P62344 whole entry, looked up): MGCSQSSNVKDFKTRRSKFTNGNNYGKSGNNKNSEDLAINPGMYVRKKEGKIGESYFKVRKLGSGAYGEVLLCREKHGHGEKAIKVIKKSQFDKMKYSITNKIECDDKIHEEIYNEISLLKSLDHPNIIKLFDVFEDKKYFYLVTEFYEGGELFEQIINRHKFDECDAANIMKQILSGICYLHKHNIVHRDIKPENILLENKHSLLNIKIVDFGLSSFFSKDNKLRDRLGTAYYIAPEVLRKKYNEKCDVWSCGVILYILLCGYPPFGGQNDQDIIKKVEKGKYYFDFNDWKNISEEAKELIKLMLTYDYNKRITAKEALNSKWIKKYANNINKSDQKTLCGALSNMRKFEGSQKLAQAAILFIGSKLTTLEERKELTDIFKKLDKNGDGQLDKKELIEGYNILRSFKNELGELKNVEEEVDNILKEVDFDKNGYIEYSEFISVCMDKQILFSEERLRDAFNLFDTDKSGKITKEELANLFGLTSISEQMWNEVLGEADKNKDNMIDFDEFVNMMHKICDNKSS

CN(C)c1ccc(CN2CCC(NC(=O)c3ccc(-c4cccc(C(F)(F)F)c4)s3)CC2)cc1
inactive: growth inhibition [1] 40% | inhibition [3] -4% | outcome [5] | outcome [6] | outcome [7] | outcome [8]
active: inhibition [2] 90% | growth inhibition [4] 97%

CCn1cc(CN2C(=O)C(c3ccccc3)(c3ccccc3)N=C2N)cn1
inactive: inhibition [2] 7% | inhibition [3] -2% | outcome [5] | outcome [6] | outcome [7] | outcome [8]
active: growth inhibition [1] 60% | growth inhibition [4] 95%

COc1c(C2CCN(CCCCNC(=O)c3ccc(NC(=O)c4ccc(C#N)cc4)cc3)CC2)ccc2c1CCCC2
active: growth inhibition [1] 100% | inhibition [2] 81% | growth inhibition [4] 97%
inactive: inhibition [3] 1% | outcome [5] | outcome [6] | outcome [7] | outcome [8]

CCC(C)c1cccc(C(C)CC)c1OCCCON1C(N)=NC(N)=NC1(C)C (configuration not stated)
active: growth inhibition [1] 98% | inhibition [2] 51% | growth inhibition [4] 91%
inactive: inhibition [3] -4% | outcome [5] | outcome [6] | outcome [7] | outcome [8]

COc1ccc2nccc([C@@H](O)CN3CCC(NS(=O)(=O)c4cc(Br)c(Br)s4)CC3)c2c1
inactive: growth inhibition [1] 36% | inhibition [2] 14% | inhibition [3] -2% | outcome [5] | outcome [6] | outcome [7] | outcome [8]
active: growth inhibition [4] 92%

CC(C)c1ccc(CN2CCC(CNC(=O)c3cc(-c4cccc(Cl)c4)cs3)C2)cc1 (configuration not stated)
active: growth inhibition [4] 99%
inactive: growth inhibition [1] 43% | inhibition [2] 42% | inhibition [3] 1% | outcome [5] | outcome [6] | outcome [7] | outcome [8]

CCN(CC)CCN(Cc1ccc(-c2ccc(C(F)(F)F)cc2)cc1)C(=O)Cn1c(CCc2cccc(F)c2F)nc(=O)c2ccc(C(F)(F)F)cc21
inactive: inhibition [2] 19% | inhibition [3] -2% | outcome [5] | outcome [6] | outcome [7] | outcome [8]
active: growth inhibition [1] 55% | growth inhibition [4] 99%

CCN(CC)CCCC(C)Nc1cc(C)nc2cc(Cl)ccc12 (configuration not stated)
active: growth inhibition [4] 100%
inactive: growth inhibition [1] 7% | inhibition [2] 9% | inhibition [3] 5% | outcome [5] | outcome [6] | outcome [7] | outcome [8]

CCOc1ccc(OCC)c(N2CCN(CCCCNC(=O)c3ccc(NC(=O)c4ccc(Cl)cc4)cc3)CC2)c1
active: growth inhibition [4] 97%
inactive: growth inhibition [1] 40% | inhibition [2] 13% | inhibition [3] 1% | outcome [5] | outcome [6] | outcome [7] | outcome [8]

c1ccc2[nH]c(-c3ccc(-c4ccc(CN5CCCCC5)cc4)s3)nc2c1
inactive: inhibition [2] 41% | inhibition [3] 2% | outcome [5] | outcome [6] | outcome [7] | outcome [8]
active: growth inhibition [1] 69% | growth inhibition [4] 102%

CSc1ccc(CN2CCC(CNC(=O)c3cc(-c4ccccc4F)cs3)C2)cc1 (configuration not stated)
inactive: growth inhibition [1] 13% | inhibition [2] 32% | inhibition [3] 2% | outcome [5] | outcome [6] | outcome [7] | outcome [8]
active: growth inhibition [4] 90%

O=C(C=Cc1ccc(Cl)c(Cl)c1)NCCCCCN1CCC(CCCNC(=O)[C@@H]2C[C@H]2c2ccccc2)CC1
inactive: growth inhibition [1] 12% | inhibition [2] 45% | inhibition [3] -1% | outcome [5] | outcome [6] | outcome [7] | outcome [8]
active: growth inhibition [4] 95%

CC(C)N1CCN(CCCNc2c3ccccc3nc3ccccc23)CC1
active: growth inhibition [4] 100%
inactive: growth inhibition [1] 1% | inhibition [2] 29% | inhibition [3] 8% | outcome [5] | outcome [6] | outcome [7] | outcome [8]

COc1ccc(Cl)cc1-c1nc(C(=O)NCCN2CCCCC2)c(C(C)C)s1
active: growth inhibition [4] 100%
inactive: growth inhibition [1] 37% | inhibition [2] 14% | inhibition [3] -3% | outcome [5] | outcome [6] | outcome [7] | outcome [8]

COc1cc(OCCCN(C)Cc2ccc(OC)c(OC)c2)ccc1NC(=O)c1cccc2c(=O)c3cccc(F)c3[nH]c12
active: growth inhibition [1] 62% | growth inhibition [4] 94%
inactive: inhibition [2] 10% | inhibition [3] -5% | outcome [5] | outcome [6] | outcome [7] | outcome [8]

NC1=NC2(CCCCC2)N(Cc2ccc(Cl)c(Cl)c2)C(N)=N1
inactive: inhibition [2] 22% | inhibition [3] -3% | outcome [5] | outcome [6] | outcome [7] | outcome [8]
active: growth inhibition [1] 76% | growth inhibition [4] 86%

CCOC(=O)N1CCN(CCCNc2c3ccccc3nc3ccccc23)CC1
inactive: growth inhibition [1] 20% | inhibition [2] 5% | inhibition [3] 2% | outcome [5] | outcome [6] | outcome [7] | outcome [8]
active: growth inhibition [4] 90%

CCCC(=O)Nc1ccc(Nc2nc(C)cc(N3CCCC3)n2)cc1
active: growth inhibition [4] 100%
inactive: growth inhibition [1] 46% | inhibition [2] 31% | inhibition [3] 4% | outcome [5] | outcome [6] | outcome [7] | outcome [8]

Cc1cc(NN=Cc2ccccc2Cl)c2ccc(F)cc2n1
inactive: inhibition [2] 6% | inhibition [3] -4% | outcome [5] | outcome [6] | outcome [7] | outcome [8]
active: growth inhibition [1] 100% | growth inhibition [4] 101%

Source: PubChem BioAssay
